High-throughput results as filed in PubChem BioAssay.
Only some compounds are listed: those with a hit (about 3.4% of all), similar ones and a draw of the others.
TEAD-YAP block – TEAD-YAP interaction inhibition. 640,000 tested, 1.4% active. inhibition, % at 9.12 µM. HEK-TIYL cells, TEAD-Gal4/YAP UAS-luciferase luminescence; in the data active = inhibition above about 32%;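 also: 0% = median of test compound wells and 100% = reference inhibitor wells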
GPR151 ag – activators of human GPR151; Q8TDV0; PathHunter beta-arrestin GPR151 cells, luminescence; activation, % at 11.2 µM; 650,000 tested, 1% active; in the data active = activation above about 4.9%;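 also: 0% = median of compound wells and 100% = cells with positive control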
FBW7 activator – human FBW7 E3 ligase activation, primary screen. Q969H0. AlphaScreen FBW7–phospho-cyclin E peptide binding, activator screen. normalized activity (activation), % at 26.1 µM. 650,000 tested, 0.13% active; in the data active = normalized activity above about 1.9%;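 also: purified mutant Fbw7 with reduced substrate affinity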
MITF inh – human MITF inhibition, primary screen; AlphaScreen MITF homodimerization, bead proximity signal; AID 1259374; 650,000 tested, 0.91% active; O75030; inhibition, % at 2.6 µM; in the data active = inhibition above about 50%;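 also: 0% = vehicle wells with protein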
Target sequence (O75030 whole entry, looked up): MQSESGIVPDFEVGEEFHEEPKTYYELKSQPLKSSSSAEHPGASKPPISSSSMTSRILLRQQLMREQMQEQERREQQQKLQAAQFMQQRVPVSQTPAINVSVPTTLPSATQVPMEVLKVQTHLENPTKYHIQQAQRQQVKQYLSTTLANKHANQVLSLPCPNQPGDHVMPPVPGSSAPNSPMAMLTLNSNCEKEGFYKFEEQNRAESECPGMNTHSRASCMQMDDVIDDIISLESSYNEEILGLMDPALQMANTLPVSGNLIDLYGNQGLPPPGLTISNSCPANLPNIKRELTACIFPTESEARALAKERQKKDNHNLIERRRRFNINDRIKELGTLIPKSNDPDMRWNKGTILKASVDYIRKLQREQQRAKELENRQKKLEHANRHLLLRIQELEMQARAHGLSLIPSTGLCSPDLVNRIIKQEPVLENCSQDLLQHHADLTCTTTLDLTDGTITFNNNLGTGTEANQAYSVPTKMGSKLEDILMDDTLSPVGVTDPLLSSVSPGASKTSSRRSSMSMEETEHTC
MITF inh conf – human MITF inhibition, confirmation; shares compounds with MITF inh; AlphaScreen MITF homodimerization, biotin/His-MITF beads; inhibition, % at 2.6 µM; 4,700 tested, 16% active; AID 1259372;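 active = inhibition above a cutoff derived from the DMSO control wells, cut at about 28% in these data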;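 also: 0% = MITF dimer wells with DMSO only; inhibitors lower the bead chemiluminescence by keeping MITF from dimerizing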
AS interf ctr – optically interferes with AlphaScreen signal | shares compounds with MITF inh | LysRS AlphaScreen counterscreen, signal interference, triplicate | inhibition, % at 2.6 µM | 4,700 tested, 7.6% active | AID 1259376;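 active = inhibition above a cutoff derived from the DMSO control wells, cut at about 30% in these data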
Active calls of the source: *; · = no result shown.

SMILES	TEAD-YAP block	GPR151 ag	FBW7 activator	MITF inh	MITF inh conf	AS interf ctr
COc1ccc(Br)cc1C(=O)N/N=C/c1ccccc1F	-2	-1	0	67*	7	7
CCN(CC)CCCNCc1c(F)cccc1Cl	-3	1	0	57*	19	8
O=C(CNCc1ccccc1Cl)Nc1ccccc1N1CCOCC1	-2	0	0	62*	14	9
Cc1ccc(N2C(=O)NC(=O)/C(=C\c3ccco3)C2=O)cc1C	4	1	0	5	·	·
COCCn1c2c(c(=O)[nH]c1=O)C(c1ccc(Cl)cc1)C1=C(N2)c2ccccc2C1=O (stereo not drawn)	-3	0	0	14	·	·
Cc1ccc(-c2nc(C#N)c(NCCCN3CCCC3=O)o2)cc1	-63	2	0	14	·	·
O=C(NCC1CCCO1)c1ccc2c(Cl)c3c(nc2c1)CCC3 (stereo not drawn)	-28	0	0	3	·	·
O=C(Nc1cccc2c1CCCC2)C1CCN(C(=O)Nc2ccccc2)CC1	-6	0	0	-19	·	·
O=C(Nc1ccc(I)cc1)c1ccc(Cl)c(S(=O)(=O)N2CCOCC2)c1	0	-1	0	9	·	·
CCOc1ccc(C2NC(=O)NC(C)=C2C(=O)OCCOC(C)C)cc1 (stereo not drawn)	-10	-1	0	-5	·	·
N#CCCN(CC(=O)c1ccc(Br)cc1)Cc1ccco1	-5	-1	0	63*	0	9
COCCOC(=O)C1=C(C)NC(C)=C(C#N)C1c1ccccc1OC(F)F (stereo not drawn)	9	-1	0	-1	·	·
NS(=O)(=O)c1ccc(NC(=O)c2cc(-c3ccncc3)nc3ccccc23)cc1	10	1	0	19	·	·
c1ccc(-n2cnc3c(Nc4ccc(N5CCOCC5)cc4)nc(-c4ccc(N5CCOCC5)nc4)nc32)cc1	2	0	0	3	·	·
CC1=CC(C)(C)N(S(C)(=O)=O)c2ccc(OS(C)(=O)=O)cc21	1	1	0	7	·	·
Cc1cccc(CCNCc2ccc(OCC(O)CN3CCCCC3)cc2)n1 (stereo not drawn)	3	0	0	5	·	·
O=[N+]([O-])c1cc(CN2CCCCC2)c2cccnc2c1O	0	0	0	112*	106*	100*
CCCCN1C(=O)C2C(C(=O)Nc3ccc(Cl)c(Cl)c3)C3C=CC2(O3)C1C(=O)NC1CCCCC1 (stereo not drawn)	3	-2	0	16	·	·
COc1ccc(C(=O)NC2C3CC4CC(C3)CC2C4)cc1Cl (stereo not drawn)	2	0	0	10	·	·
CN1CCN(CC(=O)N(c2ccccc2)c2ccc(O)cc2)CC1	-3	2	0	75*	12	16
O=C(CCN1C(=O)/C(=C\c2cccs2)SC1=S)Nc1ccc(O)c(C(=O)O)c1	8	1	1	3	·	·
Cc1ccc(-c2csc(NC(=O)c3ccccc3C(=O)O)n2)cc1	-6	0	0	7	·	·
COc1nc(NCc2nc3ccccc3[nH]2)nc(-c2ccc(C(=O)N3CCN(C)CC3)cc2)n1	1	-1	0	16	·	·
COc1cc(C2C(C(=O)OC(C)C)=C(C)NC3=C2C(=O)CC(c2ccccc2)C3)ccc1OCc1ccccc1 (stereo not drawn)	5	0	0	64*	10	17
C#CCN1C(=O)S/C(=C/c2cc3c(cc2OCC)OCO3)C1=O	9	1	0	6	·	·
SMILES	TEAD-YAP block	GPR151 ag	FBW7 activator	MITF inh	MITF inh conf	AS interf ctr
CCCCc1nc2ccccc2c(NC(=O)CNC2CCCCC2)c1CCC	9	-1	0	66*	1	5
CCOC(=O)C1=C(CSc2nc(C)c(C)c(C)c2C#N)OC(N)=C(C#N)C1c1ccc(OCc2ccccc2)cc1 (stereo not drawn)	-8	-1	0	2	·	·
c1ccc(-n2ncc3c(NC4CCCCCCCCCCC4)ncnc32)cc1	-5	1	0	31	·	·
CN(C)c1ccc(NC(=S)Nc2ccccn2)cc1	-48	4	0	71*	9	27
CCS(=O)(=O)N1CCN(CC(=O)c2ccco2)CC1	5	2	0	56*	8	23
O=C(C1CCCN(Cc2ccncc2)C1)N1CCCCC1 (stereo not drawn)	-6	-1	0	103*	-17	-3
COc1cc(CN2CCN(C3CCCCC3)CC2)cc(OC)c1O	-8	-1	0	65*	8	29
CCC(C)NC(=O)CN(C)S(=O)(=O)c1ccc2nc(C)sc2c1 (stereo not drawn)	12	0	0	6	·	·
CN(C)C(CNCC(=O)N1CCc2ccccc21)c1ccco1 (stereo not drawn)	-10	-1	0	62*	2	10
CCCCn1nnnc1SCC(=O)Nc1cccc(C(C)=O)c1	-4	0	0	68*	3	5
CC(C)[C@@H](CO)Nc1ccc2ncc(-c3cccc(F)c3)n2n1	14	0	0	-9	·	·
CN(C)c1ccc(/C=C2/C(=O)NN(c3ccc(Cl)cc3)C2=O)cc1Br	-1	-1	0	3	·	·
COc1cccc(C(=O)NNC(=O)C(=O)NCCO)c1	5	1	1	61*	-6	3
Cc1ccc2nc(-c3ccc(NC(=O)/C=C/c4ccccc4)cc3)sc2c1	-22	0	0	4	·	·
CC(C)Oc1ccc(C(=O)NCC(=O)OCC(=O)NC(N)=O)cc1	-6	2	0	2	·	·
CCOc1cccc(NC(=O)/C(C#N)=C\c2cc(OC)c(O)cc2Br)c1	12	-1	0	4	·	·
c1ccc2c(CN3CCN(C4C5CC6CC(C5)CC4C6)CC3)c[nH]c2c1 (stereo not drawn)	2	0	0	65*	-6	2
CCCCNCCCOc1ccc(OCC)cc1	7	0	0	51*	7	6
O=[N+]([O-])c1ccccc1OCCOc1cccc2cccnc12	-34	0	0	0	·	·
c1ccc(Oc2cccc(OCCOCCn3cncn3)c2)cc1	-10	-2	0	72*	-5	-9
COCCCNCCCCOc1ccc(C(C)C)c(C)c1	7	0	0	58*	4	15
COc1ccccc1NC(=S)N(CCN(C)C)C(C)c1ccccn1 (stereo not drawn)	0	0	0	66*	-50	100*
CCN1C(=O)CC(Nc2ccc(N(C)C)cc2)C1=O (stereo not drawn)	6	0	0	25	·	·
COc1ccc(CN2CCN(Cc3ccccc3[N+](=O)[O-])CC2)c(OC)c1	-4	-1	0	52*	5	12
COc1ccc(CCNC(=O)CCn2c(SCC(=O)Nc3cccc(C(F)(F)F)c3)nc3ccccc3c2=O)cc1OC	4	1	0	56*	-9	-2
CCC(CC)CN1CCc2nnc(CNC(=O)C3CCC(=O)N3)n2CC1 (stereo not drawn)	0	0	0	78*	1	2
Cc1ccc(C(=O)N/N=C/c2c3ccccc3cc3ccccc23)cn1	3	2	0	2	·	·
